# Compounds with a hit are over-represented: about 3.6% of the library has one in this group of screens.
# mHTT-CaM PPI inh – disrupts binding of mutant huntingtin to calmodulin; AlphaScreen His-mHTT/GST-CaM binding, luminescence; inhibition, % at 15 µM; 3.6% of 190,000 active;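 note: 0% = both proteins with DMSO and 100% = one protein alone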
# Pf apPOL inh – Pf-apPOL DNA polymerase inhibition | 0.25% of 210,000 active | Recombinant Pf-apPOL, molecular beacon fluorescence, 1.5 h | inhibition, % at 10 µM | AID 1794808
# Active calls of the source: *; i = inactive; . = no result shown. Cut-off read from the data, not from the text of the source: active = inhibition above about 50%; inactive = the rest.
SMILES,mHTT-CaM PPI inh,Pf apPOL inh
Cc1ccc(N2C=C(C(=O)N3CCCCC3)S(=O)(=O)c3ccccc32)cc1Cl,-7,-2
COc1ccc(C(=O)Nc2cccc(C)c2C(=O)O)cc1,0,-2
Cc1ccc(N2NC(=O)/C(=C\c3ccccc3OCC#N)C2=O)cc1Cl,78*,2
COc1cccc(/C=C2\C(=O)NC(=O)N(c3cccc(Br)c3)C2=O)c1O,7,-2
COc1ccc(-c2nc3cccnc3n2C2CCN(C(=O)Nc3cccc(OC)c3)C2)cc1 (stereo not drawn),46,-8
Cc1cc(C)cc(-n2nc3c(c2NC(=O)c2ccco2)CSC3)c1,65*,-10
Cc1cccc(NS(=O)(=O)c2cc3c(s2)CCN(C(=O)C2CC2)C3)c1C,0,-1
CCn1c(N2CCC(C(=O)Nc3ccc(F)cc3)CC2)cc(=O)n(C)c1=O,28,-6
CCCC1=C/C(=C\c2ccc(-c3ccccc3)o2)C(=O)O1,50*,-4
Cc1c2cc(O)c(=O)cc-2oc2cc(O)c(O)cc12,100*,.
O=C(CSc1nc2ccccc2c(=O)n1-c1ccccc1)c1ccc(Cl)cc1,2,-2
CCN1/C(=C/c2cccc[n+]2C)C=Cc2ccccc21,19,3
C=CCN(CC=C)S(=O)(=O)c1ccc(OC)cc1,-23,.
Cc1cccc(CSc2nc(=O)n(CC3CCCO3)c3c2CCC3)c1 (stereo not drawn),8,-6
COc1ccccc1NC(=O)N1CCC2(CC1)Nc1ccccc1-n1cccc12,35,-6
O=C(Cc1cccc(F)c1)N1CCCC(c2ccnc(-c3cccc(F)c3)n2)C1 (stereo not drawn),7,-2
COc1ccc(-c2csc(Nc3cc(C)ccn3)n2)cc1,-5,-2
COc1cc(O)c(C(CC(=O)N2CCCC2)c2ccc(N(C)C)cc2)c(OC)c1 (stereo not drawn),35,-4
COc1ccc(-c2noc(-c3ccc(NCCc4ccccc4)nc3)n2)cc1,-5,2
c1coc(C2=Nc3ccccc3SC(c3ccc4c(c3)OCO4)C2)c1 (stereo not drawn),51*,-4
N#CC1=C(N)C(C#N)(C#N)C(c2ccc(I)cc2)C=C1C1CC1 (stereo not drawn),58*,1
O=C(Nc1cccc(N2CCCN(Cc3ccc(F)cc3)C2=O)c1)c1cccs1,-5,-2
O=C(Cc1ccc(Cl)cc1)NCCOc1ccc(-c2cccs2)nn1,-6,-1
CCCc1cc(=O)[nH]c2nnc(SCC(=O)Nc3ccc(Cl)c(Cl)c3)n12,0,2
O=C(Nc1ccc(N=Cc2ccccc2O)cc1)c1ccccc1O,.,0
SMILES,mHTT-CaM PPI inh,Pf apPOL inh
COc1ccc(NC(=O)NCC#CCN2CCc3ccccc3C2)c(OC)c1,6,2
Cc1cc2c(cc1C)N[C@]1(C[C@H]3CCCC(=O)N4CC[C@@H](C1)[C@@H]34)C(=NCc1ccccc1)N2,34,2
COc1ccc(CNC23CC4CC(CC(C4)C2)C3)cc1OC,1,-2
CSC(=CC(=O)c1sc2scc(C)c2c1C)SC,.,-8
CCN(CC)c1ccc(N=Cc2ccc(O)cc2)cc1,86*,-8
Cc1nc2c(C(=O)NC3CC3)cnn2c(C)c1Cc1ccc(F)cc1,64*,-5
O=C(C1CCN(c2nc3cccnc3s2)CC1)N1CCN(c2ccccc2)CC1,8,-5
O=C(NCc1ccc(N2CCCCC2)cc1)c1ccc2ncnc(N3CCCC3)c2c1,30,3
Cn1cc(S(=O)(=O)Nc2ccc(F)cc2Cl)c2cccnc21,69*,93*
COc1ccc(OCC(=O)N2CCCC2c2nc(-c3cccc(C)c3)no2)cc1 (stereo not drawn),15,1
O=[N+]([O-])c1cc(F)c(N2CCCC2)cc1N1CCCC1,59*,1
COc1cc(C2Nc3cccc4cccc(c34)N2)cc(OC)c1OC,28,9
COc1cc(C(=O)Nc2ccccc2-c2nc3ccccc3o2)cc(OC)c1OC,-17,2
COc1ccc2nc(-c3ccc(OC)c(NC(=O)CC4CCCC4)c3)cn2n1,-10,-12
CCc1ccc(NS(=O)(=O)c2cc(Cl)ccc2OC)cc1,-8,-12
COc1ccccc1CNc1ccc2c(c1)ncn2-c1ccccc1,69*,8
CC(Oc1ccccc1)C(=O)NCCc1ccc(S(N)(=O)=O)cc1 (stereo not drawn),25,86*
CC(C)(C)c1ccc(OCC(O)CN2CCN(Cc3ccc4c(c3)OCO4)CC2)cc1 (stereo not drawn),24,-1
COc1ccc(NS(=O)(=O)c2cccc(C(=O)Nc3ccc(C)cc3)c2)cc1,4,95*
Cc1cccc(N2CCN(C(=O)c3noc4c3CCCC4)CC2)c1C,-24,-3
CC1(C)CC(=O)C2=C(C1)NC1=C(C(=O)c3ccccc31)C2c1ccc(F)cc1 (stereo not drawn),62*,-6
COc1cc(C2CC(=O)Nc3cc(C)c(C)cc32)cc(Br)c1OC (stereo not drawn),98*,-8
O=C(CCCc1ccccc1)Nc1ccc([N+](=O)[O-])cc1,0,-8
Cc1ccc(NC(=O)c2cc(NC(=O)c3cccs3)ccc2N2CCOCC2)cc1,2,-2
Oc1nc(Nc2ccccc2)sc1C=C1C=Nc2ccccc21,69*,0
SMILES,mHTT-CaM PPI inh,Pf apPOL inh
COc1cc(C=NN=C2NC(=O)CS2)cc(OC)c1OC,.,-1
Cc1ccc(C(c2ccc(C)o2)c2cc3c(cc2[N+](=O)[O-])OCO3)o1,72*,7
Clc1ccc(Cl)c(-c2ccc(CNCc3ccco3)o2)c1,-14,-3
COc1ccc(C(=S)NN)cc1,58*,.
COc1cccc(CN2CCc3c(cc(C(=O)NCc4ccc(F)cc4)n3C)C2)c1,54*,-4
O=C(NCc1ccc(N2CCOCC2)nc1)c1ccccc1Br,0,-2
COc1ccc(/C=C2/N=C(c3cccc(I)c3)OC2=O)c(OC)c1,1,4
NC(=O)c1ccsc1NC(=O)CCS(=O)(=O)Cc1ccccc1,-9,-6
Oc1cccc(CN2CCN(C/C=C/c3ccccc3)CC2)c1,2,-5
CCc1ccc(C(=O)N2CCCC(c3nc(CCNC(=O)C4CC4)cs3)C2)cc1 (stereo not drawn),-5,0
